Source: PubChem BioAssay (NCATS)
Results filed as inconclusive are left out. Where a call stands in place of a potency, no number is given. Active and inactive are the calls of the source. Calls come from the whole dose curve; as a rule, active = well fitted curve in the direction sought with a large enough effect; inconclusive = small, poorly fitted or top-dose-only effect, or another doubt; inactive = no such curve, though single readings can be large; an effect the other way counts as inactive or inconclusive.

What was measured:
MKL-1 = assay: qHTS assay to identify novel small-molecules to repurpose for Merkel cell carcinoma treatment (AID 1296009); conditions: MCC and control cell lines, CellTiter-Glo viability, 72 h; series mostly up to 46 µM; note: nearly all actives have a fitted effect of over 60% in size
Summary of the method: (§1)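 Cells exposed to NPC (8-point) and MIPE (11-point) compound dilutions for 72 hr at 37 degree celsius; viability read by CellTiter-Glo luminescence, normalized to no-cell and DMSO in-plate controls.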

C33A = assay: Primary qHTS to identify gynecologic anti-cancer compounds using libraries of approved drugs and bioactive compounds (AID 1345084); conditions: Gynecologic cancer cell panel viability, ATPlite luminescence, 48 h; series mostly up to 57.5 µM; note: nearly all actives have a fitted effect of over 55% in size
Summary of the method: (§2)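 Cell viability after 48 h drug treatment, ATPlite luminescence readout; five doses.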

CAOV3 = assay: as above; conditions: Gynecologic cancer cell panel viability, ATPlite luminescence, 48 h; series mostly up to 57.5 µM
Summary of the method: as §2

CASKI = assay: as above; conditions: Gynecologic cancer cell panel viability, ATPlite luminescence, 48 h; series mostly up to 57.5 µM
Summary of the method: as §2

Es-2 = assay: as above; conditions: Gynecologic cancer cell panel viability, ATPlite luminescence, 48 h; series mostly up to 57.5 µM
Summary of the method: as §2

MKL-2 = assay: qHTS assay to identify novel small-molecules to repurpose for Merkel cell carcinoma treatment (AID 1296009); conditions: MCC and control cell lines, CellTiter-Glo viability, 72 h; series mostly up to 46 µM; note: nearly all actives have a fitted effect of over 60% in size
Summary of the method: as §1

NIH3T3 = assay: as above; conditions: MCC and control cell lines, CellTiter-Glo viability, 72 h; at 44.8 µM (top of the series) unless noted
Summary of the method: as §1

UISO = assay: as above; conditions: MCC and control cell lines, CellTiter-Glo viability, 72 h; series mostly up to 46 µM
Summary of the method: as §1

WaGa = assay: as above; conditions: MCC and control cell lines, CellTiter-Glo viability, 72 h; series mostly up to 46 µM
Summary of the method: as §1

HeLa = assay: Primary qHTS to identify gynecologic anti-cancer compounds using libraries of approved drugs and bioactive compounds (AID 1345084); conditions: Gynecologic cancer cell panel viability, ATPlite luminescence, 48 h; series mostly up to 57.5 µM; note: nearly all actives have a fitted effect of over 55% in size
Summary of the method: as §2
Potency is the fitted concentration of half-maximal effect.

CCNC(=O)N1CCN(CCCC(c2ccc(F)cc2)c2ccc(F)cc2)CC1
Potency (MKL-1): inactive
Potency (C33A): inactive
Potency (CAOV3): inactive
Potency (CASKI): inactive
Potency (Es-2): inactive

COCCc1ccc(OCC(O)CNC(C)C)cc1 (configuration not stated)
Potency (MKL-2): inactive
outcome (NIH3T3): inactive
Potency (UISO): inactive
Potency (WaGa): inactive
Potency (C33A): inactive
Potency (CAOV3): inactive
Potency (CASKI): inactive
Potency (Es-2): inactive
Potency (HeLa): inactive

C#CCN(C)CCCOc1ccc(Cl)cc1Cl
Potency (MKL-2): inactive
Potency (UISO): inactive
Potency (WaGa): inactive
Potency (C33A): inactive
Potency (CAOV3): inactive
Potency (CASKI): inactive
Potency (Es-2): inactive
Potency (HeLa): inactive

C[C@]12CCC(=O)C=C1CC[C@@H]1[C@@H]2CC[C@@]2(C)[C@H]1CC[C@]2(O)C(=O)CO
Potency (MKL-2): inactive
Potency (UISO): inactive
Potency (WaGa): inactive
Potency (C33A): inactive
Potency (CAOV3): inactive
Potency (CASKI): inactive
Potency (Es-2): inactive

O=C(O)CP(=O)(O)O
Potency (MKL-2): inactive
outcome (NIH3T3): inactive
Potency (UISO): inactive
Potency (WaGa): inactive
Potency (C33A): inactive
Potency (CAOV3): inactive
Potency (CASKI): inactive
Potency (Es-2): inactive

COc1ccc(CCN(C)CCCC(C#N)(c2cc(OC)c(OC)c(OC)c2)C(C)C)cc1OC (configuration not stated)
Potency (MKL-2): inactive
Potency (UISO): inactive
Potency (WaGa): inactive
Potency (C33A): inactive
Potency (CAOV3): inactive
Potency (CASKI): inactive
Potency (Es-2): inactive
Potency (HeLa): inactive

CCN(CC)CCCN(c1ccccc1)C1Cc2ccccc2C1
Potency (MKL-1): inactive
Potency (UISO): inactive
Potency (CASKI): inactive
Potency (Es-2): inactive
Potency (HeLa): inactive

Cc1ccc(/C(=C\CN2CCCC2)c2ccccn2)cc1
Potency (MKL-2): inactive
Potency (UISO): inactive
Potency (WaGa): inactive
Potency (C33A): inactive
Potency (CAOV3): inactive
Potency (CASKI): inactive
Potency (Es-2): inactive
Potency (HeLa): inactive

NC(N)=N/N=C/c1c(Cl)cccc1Cl
Potency (MKL-2): inactive
Potency (UISO): inactive
Potency (C33A): inactive
Potency (CAOV3): inactive
Potency (CASKI): inactive
Potency (Es-2): inactive
Potency (HeLa): inactive

CC1=C(C)C(=O)C(CCCCC#CCCCC#CCO)=C(C)C1=O
Potency (MKL-2): 26.6 µM (active)
Potency (WaGa): 21.1 µM (active)
Potency (CAOV3): inactive
Potency (CASKI): inactive
Potency (Es-2): inactive

C=CCc1ccccc1OCC(O)CNC(C)C (configuration not stated)
Potency (MKL-2): inactive
Potency (UISO): inactive
Potency (WaGa): inactive
Potency (C33A): inactive
Potency (CASKI): inactive
Potency (Es-2): inactive
Potency (HeLa): inactive

CCCCCCCC/C=C\CCCCCCCC(=O)NCc1ccc(O)c(OC)c1
Potency (C33A): 7.94 µM (active)
Potency (CAOV3): inactive
Potency (CASKI): inactive
Potency (Es-2): inactive
Potency (HeLa): inactive

O=C(CCNNC(=O)c1ccncc1)NCc1ccccc1
Potency (MKL-2): inactive
Potency (UISO): inactive
Potency (C33A): inactive
Potency (CAOV3): inactive
Potency (CASKI): inactive
Potency (Es-2): inactive
Potency (HeLa): inactive

CN(C)CCCN1c2ccccc2Sc2ccc(C(F)(F)F)cc21
Potency (MKL-2): 13.3 µM (active)
Potency (WaGa): 26.6 µM (active)
Potency (HeLa): inactive

CC(C)(C)c1ccc(C(=O)CCCN2CCC(OC(c3ccccc3)c3ccccc3)CC2)cc1
Potency (MKL-2): 7.5 µM (active)
Potency (WaGa): 15 µM (active)
Potency (C33A): inactive
Potency (CAOV3): 28.2 µM (active)
Potency (CASKI): inactive
Potency (Es-2): inactive
Potency (HeLa): inactive

COc1ccc([C@@H]2Sc3ccccc3N(CCN(C)C)C(=O)[C@@H]2OC(C)=O)cc1
Potency (C33A): inactive
Potency (CASKI): inactive
Potency (Es-2): inactive

COc1cc2c(cc1OC)-c1cc(=Nc3c(C)cc(C)cc3C)n(C)c(=O)n1CC2
Potency (CAOV3): inactive

O=C1NCN(c2ccccc2)C12CCN(CCCC(c1ccc(F)cc1)c1ccc(F)cc1)CC2
Potency (MKL-2): 23.7 µM (active)
Potency (CAOV3): 31.6 µM (active)
Potency (Es-2): 31.6 µM (active)

CC(C)[N+](C)(CCOC(=O)C1c2ccccc2Oc2ccccc21)C(C)C
outcome (NIH3T3): inactive
Potency (UISO): inactive
Potency (C33A): inactive
Potency (CAOV3): inactive
Potency (CASKI): inactive
Potency (Es-2): inactive
Potency (HeLa): inactive

Cc1nc2ccccn2c(=O)c1CCN1CCC(C(=O)c2ccc(F)cc2)CC1
Potency (MKL-2): inactive
Potency (UISO): inactive
Potency (C33A): inactive
Potency (CAOV3): inactive
Potency (CASKI): inactive
Potency (Es-2): inactive
Potency (HeLa): inactive

COCC(=O)O[C@]1(CCN(C)CCCc2nc3ccccc3[nH]2)CCc2cc(F)ccc2[C@@H]1C(C)C
Potency (Es-2): inactive
Potency (HeLa): inactive
